From PubChem BioAssay AID1159580 (chemical genetic matrix, 2015)
The whole screen tested about 5,500 compounds, of which about 2,000 (36%) were called active. Another 18% or so got no clear call; they are omitted. Rule as the data show it: active = normalized growth mostly below about 0.91 (no sharp cut-off); inconclusive = no clear call, values can overlap the other calls; inactive = mostly above about 0.92. The list shows a part of the results.

Assay: chemical genetic growth profiling, strain panel (AID 1159580);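 also: tested at 20 µM; growth read once vehicle control cultures reached saturation at 30 °C; 1 = growth at the plate median or of vehicle wells; lower values mean less growth of the strain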
Settings: S. cerevisiae deletion strains, growth OD

Measured: normalized growth

CC(=O)Oc1ccc(-c2cc(=O)c3c(OC(C)=O)cc(OC(C)=O)cc3o2)cc1
inactive: locus YAL021C, strain ccr4, stronger effect = lower value 0.975 | locus YAL026C, strain drs2, stronger effect = lower value 0.947 | locus YAL030W, strain snc1, stronger effect = lower value 0.975 | locus YBL061C, strain skt5, stronger effect = lower value 0.965 | locus YBR009C, strain hhf1, stronger effect = lower value 0.96 | locus YBR023C, strain chs3, stronger effect = lower value 0.951 | locus YBR171W, strain sec66, stronger effect = lower value 0.955 | locus YBR231C, strain swc5, stronger effect = lower value 0.968 | locus YBR279W, strain paf1, stronger effect = lower value 0.974 | locus YCL011C, strain gbp2, stronger effect = lower value 0.963 | locus YCL016C, strain dcc1, stronger effect = lower value 0.974 | locus YCL061C, strain MRC1, stronger effect = lower value 0.988 | locus YCL069W, strain vba3, stronger effect = lower value 0.964 | locus YCR088W, strain abp1, stronger effect = lower value 0.966 | locus YDL005C, strain med2, stronger effect = lower value 0.977 | locus YDL040C, strain nat1, stronger effect = lower value 0.966 | locus YDR001C, strain nth1, stronger effect = lower value 0.965 | locus YDR069C, strain doa4, stronger effect = lower value 0.95 | locus YDR137W, strain rgp1, stronger effect = lower value 1 | locus YDR159W, strain sac3, stronger effect = lower value 0.935 | locus YDR195W, strain ref2 0.942 | locus YDR297W, strain sur2, stronger effect = lower value 0.976 | locus YDR334W, strain swr1, stronger effect = lower value 0.958 | locus YDR335W, strain msn5, stronger effect = lower value 0.982 | locus YDR392W, strain spt3, stronger effect = lower value 0.906 | locus YEL003W, strain gim4, stronger effect = lower value 0.961 | locus YEL037C, strain rad23, stronger effect = lower value 0.952 | locus YEL061C, strain CIN8 (second series), stronger effect = lower value 0.958 | locus YER015W, strain faa2, stronger effect = lower value 0.984 | locus YER016W, strain bim1, stronger effect = lower value 0.976 | locus YER111C, strain swi4, stronger effect = lower value 0.953 | locus YER155C, strain BEM2 (second series), stronger effect = lower value 0.957 | locus YFR010W, strain ubp6, stronger effect = lower value 0.957 | locus YGL167C, strain pmr1, stronger effect = lower value 0.965 | locus YGL173C, strain kem1, stronger effect = lower value 0.983 | locus YGL227W, strain vid30, stronger effect = lower value 0.955 | locus YGL240W, strain doc1, stronger effect = lower value 0.962 | locus YGL253W, strain hxk2, stronger effect = lower value 0.973 | locus YHR013C, strain ard1, stronger effect = lower value 0.92 | locus YHR027C, strain rpn1, stronger effect = lower value 0.982 | locus YHR142W, strain chs7, stronger effect = lower value 0.973 | locus YJL092W, strain hpr5, stronger effect = lower value 0.982 | locus YJL095W, strain BCK1 (second series), stronger effect = lower value 0.988 | locus YJL115W, strain asf1, stronger effect = lower value 0.954 | locus YJL129C, strain trk1, stronger effect = lower value 0.95 | locus YJL154C, strain vps35, stronger effect = lower value 0.961 | locus YJL164C, strain tpk1, stronger effect = lower value 0.964 | locus YJL166W, strain qcr8, stronger effect = lower value 0.971 | locus YJL187C, strain SWE1, stronger effect = lower value 0.976 | locus YKL160W, strain elf1, stronger effect = lower value 1.01 | locus YKR026C, strain gcn3, stronger effect = lower value 0.949 | locus YKR091W, strain srl3, stronger effect = lower value 0.97 | locus YLL001W, strain dnm1, stronger effect = lower value 0.997 | locus YLL026W, stronger effect = lower value 0.973 | locus YLL041C, strain sdh2, stronger effect = lower value 0.98 | locus YLR027C, strain aat2, stronger effect = lower value 0.96 | locus YLR221C, strain rsa3, stronger effect = lower value 0.958 | locus YLR258W, strain gsy2, stronger effect = lower value 0.977 | locus YLR262C, strain YPT6 (second series), stronger effect = lower value 0.999 | locus YLR320W, strain mms22, stronger effect = lower value 0.958 | locus YLR342W, strain FKS1, stronger effect = lower value 0.968 | locus YLR357W, strain rsc2, stronger effect = lower value 0.902 | locus YLR370C, strain arc18, stronger effect = lower value 0.958 | locus YLR384C, strain iki3, stronger effect = lower value 0.966 | locus YML120C, strain ndi1, stronger effect = lower value 0.967 | locus YMR058W, strain fet3, stronger effect = lower value 0.965 | locus YMR125W, strain sto1, stronger effect = lower value 0.955 | locus YMR129W, stronger effect = lower value 0.967 | locus YMR205C, strain PFK2, stronger effect = lower value 0.941 | locus YMR231W, strain pep5, stronger effect = lower value 0.975 | locus YNL071W, strain lat1, stronger effect = lower value 0.967 | locus YNL209W, strain ssb2, stronger effect = lower value 0.979 | locus YNL248C, strain rpa49, stronger effect = lower value 0.979 | locus YNL322C, strain KRE1 (second series), stronger effect = lower value 0.95 | locus YNR049C, strain mso1, stronger effect = lower value 0.953 | locus YOR001W, strain rrp6, stronger effect = lower value 0.987 | locus YOR070C, strain gyp1, stronger effect = lower value 0.977 | locus YOR080W, strain dia2, stronger effect = lower value 0.961 | locus YOR083W, strain WHI5, stronger effect = lower value 1.02 | locus YOR106W, strain vam3, stronger effect = lower value 0.986 | locus YOR265W, strain rbl2, stronger effect = lower value 0.981 | locus YOR270C, strain vph1, stronger effect = lower value 0.899 | locus YOR290C, strain snf2, stronger effect = lower value 0.899 | locus YPL051W, strain arl3, stronger effect = lower value 1 | locus YPL078C, strain atp4, stronger effect = lower value 0.984 | locus YPL106C, strain sse1, stronger effect = lower value 0.946 | locus YPL240C, strain hsp82, stronger effect = lower value 0.987
